According to PubChem BioAssay:
Values joined by “and” are separate entries in the source; they are usually repeats but may differ in a detail not shown here. Equal values may be shown once. Active and inactive are the calls of the source.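 How the source made its calls, unless noted: active means mean z-score across replicates of 1.96 or higher in either the MELAS or the Rieske mutant cell line; inactive means the rest.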

Key:
[1] = stimulators of nuclear beta-catenin in C2C12, primary screen, imaging, WNT3A-conditioned medium, mouse C2C12, NPC library (AID 1117326; in the data active means nuclear beta-catenin stimulation mostly above about 4.2%, no sharp cut-off; inactive means mostly below about 10%); conditions: stronger effect = higher value
[2] = growth inhibition of GSK3B-pretreated HCT116 cells – cell-based, CellTiter-Glo, 0.2 to 20 µM (AID 1117336;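 active means compounds lowering colon cancer cell viability after pretreatment blocking the GSK3B kinase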); conditions: HCT116 viability after GSK3B inhibitor, at 20 µM, stronger effect = higher value
[3] = inhibition of endothelial tube formation, primary screen, imaging, VEGF stimulated, CD31 staining, tube area, NPC library (AID 1117340;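 active means compound that reduces growth-factor-driven endothelial tube area in a mixed cell culture, no cutoff stated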); conditions: VEGF-stimulated ADSC/ECFC co-culture, at 10 µM, stronger effect = higher value
[4] = HCT116 colon cancer cell growth inhibition, primary screen, CellTiter-Glo luminescence, NPC library (AID 1117342;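 active means compounds that lower survival of HCT116 colon cancer cells in the luminescence readout, no numeric limit stated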); conditions: at 20 µM (top of the series)
[5] = CellTiter-Glo luminescent readout of SW480 viability loss, NPC library primary (AID 1117343;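 active means compounds that lower viability of the colon cancer cells in the luminescence readout, with no numeric limit stated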); conditions: CellTiter-Glo luminescence; at 20 µM (top of the series) unless noted
[6] = decreased DLD-1 cellular survival, CellTiter-Glo luminescent readout, NPC compound collection, primary HTS (AID 1117346;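 active means compounds that lower survival of DLD-1 colon cancer cells in the luminescence readout, no cutoff given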); conditions: DLD-1 viability, CellTiter-Glo luminescence; at 20 µM (top of the series)
[7] = differential killing of epithelial or mesenchymal cells, primary screen, imaging, PC-3E GFP, TEM4-18 mCherry, co-culture (AID 1345086;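 active means compounds killing one labelled cell type while sparing the other, by normalised counts and ratio limits, not self-fluorescent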;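 on all read-outs here: cells exposed to compound for 72 h before imaging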;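 on red/green cell ratio (normalised): normalised mesenchymal count divided by normalised epithelial count so high means epithelial killing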); conditions: imaging cell counts, at 1 µM; for red/green cell ratio (normalised): actives lie on both sides, counts scaled to control wells, 1 = unselective
[8] = survival rescue of mitochondrial mutant cells in low glucose, primary screen, MELAS cybrids, Rieske KO mouse fibroblasts, CellTiter-Glo (AID 1508586);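 further: z relative to plate mean and SD of compound and empty wells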
[9] = biological target: Mitogen-activated protein kinase 7 (Homo sapiens) (UniProt Q13164); assay: ERK5 transactivation activators in reporter cells, primary screen, cell-based, HTS (AID 1508626;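 active means luciferase signal above three times the same-plate solvent-only control wells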;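 further: luciferase driven by Gal4-ERK5 fusion binding five Gal4 sites before minimal TATA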); conditions: HeLa Gal4-ERK5 transactivation, 18 h, at 5 µM, stronger effect = higher value
[10] = viability rescue of complex I mutant cybrids, primary screen, cell-based, galactose medium, ATP luminescence (AID 1645843;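 active means z-score of at least 1.8 in each of two replicates, scored against plate mean and spread of sample wells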;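 further: positive z means more ATP and so rescue of galactose-driven cybrid death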); conditions: complex I mutant cybrid cells, 72 h, stronger effect = higher value
[11] = hESC survival regulators, cell-based (AID 493140; call rule not given here;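 further: cells exposed to compounds for four days before counting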); conditions: human embryonic stem cell survival screen; stronger effect = higher value
[12] = stimulators of insulin release from INS-1E, primary screen, cell-based, 5 mM glucose, NPC library (AID 1117329;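 active means compound raises insulin release from rat beta cells at 5 mM glucose, no numeric limit stated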); conditions: rat INS-1E insulin secretion, at 10 µM, stronger effect = higher value
[13] = glucagon-like peptide 1 release enhancers, primary assay, NCI-H716 cell line, NPC library (AID 1117341;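 active means compound raises GLP1 secretion from the human gut endocrine cells, with no numeric limit stated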); conditions: NCI-H716 cells, at 10 µM, stronger effect = higher value
[14] = biological target: 6-phosphogluconate dehydrogenase, decarboxylating (Homo sapiens) (UniProt P52209); assay: 6PGD enzyme inhibitors, primary screen, biochemical, human, recombinant enzyme, NADPH absorbance (AID 1159550;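 active means at least 20% inhibition of 6-phosphogluconate dehydrogenase activity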); conditions: recombinant 6PGD, NADPH absorbance 341 nm; at 10 µM; stronger effect = higher value
[15] = biological target: NAD(+) hydrolase SARM1 (Homo sapiens) (UniProt Q6SZW1); assay: SARM1 TIR NADase inhibitors, cell lysate, NAD-Glo luminescence (AID 1508614;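 active means compound whose remaining NAD level is above about 45 nM, limit read from the data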); conditions: SAM-TIR HEK293T lysate NADase, at 1 µM, stronger effect = higher value
[16] = sensitizers of A549 cells to miR-34 induction, primary screen, imaging, A549 dox-inducible miR-34, nuclei and caspase counts (AID 1347080;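 active means compounds whose cell count with miR-34 switched on is under 0.7 times the count with it off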); conditions: A549 miR-34 inducible, Hoechst nuclei count, 48 h
[17] = measured here: epithelial PC-3E GFP cell survival
[18] = measured here: mesenchymal TEM4-18 mCherry cell survival
[19] = MELAS cybrid survival, CellTiter-Glo 48 h, stronger effect = higher value
[20] = Rieske KO mouse fibroblast survival, CellTiter-Glo 72 h

Sequence of Mitogen-activated protein kinase 7 (Homo sapiens) (Q13164 whole entry, looked up, the tested form may be a part): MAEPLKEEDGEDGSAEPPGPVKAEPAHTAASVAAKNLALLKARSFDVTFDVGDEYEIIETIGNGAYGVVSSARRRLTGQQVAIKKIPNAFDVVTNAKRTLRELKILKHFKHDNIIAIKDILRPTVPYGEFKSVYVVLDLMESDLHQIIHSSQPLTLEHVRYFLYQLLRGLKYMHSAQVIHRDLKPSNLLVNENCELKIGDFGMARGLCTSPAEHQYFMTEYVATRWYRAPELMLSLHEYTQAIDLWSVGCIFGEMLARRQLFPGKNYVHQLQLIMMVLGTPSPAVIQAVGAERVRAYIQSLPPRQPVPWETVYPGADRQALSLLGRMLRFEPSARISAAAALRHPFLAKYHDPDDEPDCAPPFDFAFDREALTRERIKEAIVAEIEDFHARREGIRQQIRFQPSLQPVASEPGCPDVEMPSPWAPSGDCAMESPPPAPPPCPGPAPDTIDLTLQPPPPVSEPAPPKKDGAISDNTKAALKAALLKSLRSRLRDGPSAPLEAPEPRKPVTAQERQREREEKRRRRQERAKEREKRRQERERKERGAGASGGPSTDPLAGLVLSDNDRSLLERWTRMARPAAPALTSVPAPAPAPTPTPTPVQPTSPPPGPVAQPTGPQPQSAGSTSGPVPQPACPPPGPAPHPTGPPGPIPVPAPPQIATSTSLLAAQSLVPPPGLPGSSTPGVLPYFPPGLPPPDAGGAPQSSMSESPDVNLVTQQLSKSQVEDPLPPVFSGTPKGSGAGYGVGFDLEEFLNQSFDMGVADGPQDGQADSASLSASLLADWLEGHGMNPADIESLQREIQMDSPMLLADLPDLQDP
Sequence of NAD(+) hydrolase SARM1 (Homo sapiens) (Q6SZW1 whole entry, looked up): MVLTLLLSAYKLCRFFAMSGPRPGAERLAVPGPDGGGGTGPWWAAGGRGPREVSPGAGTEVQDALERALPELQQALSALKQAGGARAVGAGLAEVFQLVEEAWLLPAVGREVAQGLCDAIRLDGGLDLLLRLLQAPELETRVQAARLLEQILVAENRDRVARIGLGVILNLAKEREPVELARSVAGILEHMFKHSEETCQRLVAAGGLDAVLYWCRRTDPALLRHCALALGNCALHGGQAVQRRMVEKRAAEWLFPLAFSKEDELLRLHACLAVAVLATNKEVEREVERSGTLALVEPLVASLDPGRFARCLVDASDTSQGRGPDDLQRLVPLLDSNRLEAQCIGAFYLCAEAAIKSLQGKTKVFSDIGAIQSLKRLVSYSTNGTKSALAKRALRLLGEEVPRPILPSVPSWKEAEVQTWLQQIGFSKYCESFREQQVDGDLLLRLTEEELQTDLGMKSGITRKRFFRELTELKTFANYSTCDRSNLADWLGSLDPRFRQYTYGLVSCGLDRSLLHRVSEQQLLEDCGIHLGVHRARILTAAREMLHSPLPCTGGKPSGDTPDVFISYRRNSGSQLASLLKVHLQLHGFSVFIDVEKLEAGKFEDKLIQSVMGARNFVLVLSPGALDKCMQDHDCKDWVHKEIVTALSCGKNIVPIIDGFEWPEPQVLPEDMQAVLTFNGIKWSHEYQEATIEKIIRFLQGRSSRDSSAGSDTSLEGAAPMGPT
Sequence of 6-phosphogluconate dehydrogenase, decarboxylating (Homo sapiens) (P52209 whole entry, looked up): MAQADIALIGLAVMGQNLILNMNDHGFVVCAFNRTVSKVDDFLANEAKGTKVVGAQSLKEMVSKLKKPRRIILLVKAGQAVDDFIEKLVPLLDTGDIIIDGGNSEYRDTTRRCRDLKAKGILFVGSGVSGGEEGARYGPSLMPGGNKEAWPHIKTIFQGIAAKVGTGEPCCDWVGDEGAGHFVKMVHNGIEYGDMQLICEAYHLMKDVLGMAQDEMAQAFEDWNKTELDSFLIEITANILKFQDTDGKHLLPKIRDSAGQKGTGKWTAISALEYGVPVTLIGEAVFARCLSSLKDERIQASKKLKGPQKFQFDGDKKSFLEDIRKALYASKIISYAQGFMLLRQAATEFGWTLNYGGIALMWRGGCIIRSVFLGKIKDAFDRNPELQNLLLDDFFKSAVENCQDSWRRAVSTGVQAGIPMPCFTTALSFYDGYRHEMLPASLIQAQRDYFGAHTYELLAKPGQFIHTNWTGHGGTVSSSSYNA

NC(=O)c1cccnc1
0.704 and -0.543 and -0.673: z-score [8, 20]
7.7%: nuclear beta-catenin stimulation ([1]; stimulation, at 2 µM)
inactive: nuclear beta-catenin stimulation ([1]; at 10 µM) 0.1% | viability decrease [2] 7% | tube area decrease [3] -7.9% | inhibition of viability [4] 11.2% | viability decrease (inhibition) [5] 1.3% | viability decrease (inhibition) [6] 4.3% | red/green cell ratio (normalised) [7] 1.14 | z-score [8, 19] -0.258 and -0.151 and -0.172 | luciferase signal [9] 32 AU | z-score [10] 0.75 and 0.635
1.05: normalised cell number [7, 17]
1.2: normalised cell number [7, 18]

CC(C(=O)O)c1cccc(C(=O)c2ccccc2)c1 (configuration not stated)
0.963 and -0.169 and -0.868: z-score [8, 20]
1.07: normalised cell number [7, 17]
inactive: survival [11] 15.6 | insulin secretion stimulation [12] 1.7% | viability decrease [2] 9.9% | tube area decrease [3] -21.2% | GLP1 secretion stimulation [13] 1.2% | inhibition of viability [4] 1.73% | viability decrease (inhibition) [5] 1.9% | viability decrease (inhibition) [6] -13.8% | inhibition [14] -9.9% | red/green cell ratio (normalised) [7] 1.06 | z-score [8, 19] -0.241 and 0.309 and -0.387 | remaining NAD [15] 10 nM | luciferase signal [9] 60 AU | z-score [10] 0.45 and 0.27 and 0.89
1.13: normalised cell number [7, 18]

CN1CCN(C2=Nc3cc(Cl)ccc3Nc3ccccc32)CC1
active: inhibition of viability [4] 63% | viability decrease (inhibition) [5] 66.6%
0.276 and 0.587: z-score [8, 20]
1.09: normalised cell number [7, 17]
1.14: normalised cell number [7, 18]
inactive: survival [11] 15.2 | insulin secretion stimulation [12] 3.6% | viability decrease [2] 17.2% | tube area decrease [3] -0.2% | GLP1 secretion stimulation [13] 7.2% | viability decrease (inhibition) [6] 14.1% | inhibition [14] -3.75% | red/green cell ratio (normalised) [7] 1.04 | z-score [8, 19] -1.17 and -0.401 and 0.405 | remaining NAD [15] 10 nM | luciferase signal [9] 24 AU

O=C(O)CCc1nc(-c2ccccc2)c(-c2ccccc2)o1
-0.145 and -0.466: z-score [8, 20]
inactive: survival [11] 5.67 | insulin secretion stimulation [12] 1.3% | viability decrease [2] -61.8% | tube area decrease [3] -17.6% | GLP1 secretion stimulation [13] 2.2% | inhibition of viability [4] 9.15% | viability decrease (inhibition) [5] 8.7% | viability decrease (inhibition) [6] -5.7% | inhibition [14] -3.27% | red/green cell ratio (normalised) [7] 1.03 | z-score [8, 19] -0.226 and -0.656 | remaining NAD [15] 10 nM | luciferase signal [9] 44 AU | z-score [10] 0.9 and 1.19
1.14: normalised cell number [7, 17]
1.18: normalised cell number [7, 18]

CN1C(=O)CC[C@H]1c1cccnc1
1.13: normalised cell number [7, 17]
1.81 and 1.06 and 0.497: fold change ([16]; measured here: relative caspase fold change +Dox/-Dox)
inactive: survival [11] 19.8 | nuclear beta-catenin stimulation ([1]; at 10 µM) -1.4% | viability decrease [2] 22.7% | inhibition of viability [4] 12.8% | viability decrease (inhibition) [5] -3% | viability decrease (inhibition) [6] 14.2% | inhibition [14] 7.9% | red/green cell ratio (normalised) [7] 1.08 | fold change ([16]; stronger effect = lower value, cell number ratio, induced over uninduced) 1 and 0.929 and 0.864 | remaining NAD [15] 22 nM | luciferase signal [9] 64 AU | z-score [10] 0.48
10100 and 7880 and 10300: cell count ([16]; measured here: total cells with miR-34 induction, stronger effect = lower value)
10100 and 8480 and 11900: cell count ([16]; measured here: total cells without miR-34 induction)
1.23: normalised cell number [7, 18]
5.5%: nuclear beta-catenin stimulation ([1]; stimulation, at 2 µM)
